# Inconclusive results are not listed. Unmarked numbers belong to inactive results. Calls of active or inactive are those of the source. The call rests on the fitted dose curve; in most records, active means well fitted cell-killing curve with a large enough effect; inconclusive means small, poorly fitted or top-dose-only effect, or effect the other way; inactive means no such curve, though single readings can be large or run the other way.
# Assays:
# [1] = Quantitative High-Throughput drug screen in 47 multiple myeloma cell lines against the NCATS MIPE library collection: MM1R_ATCC cell viability assay (AID 1918981); further: nearly all actives have a fitted effect of over 35% in size; further: potency means the concentration at half of the fitted maximal effect
# Summary of the method: (§1)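 MIPE 4.0 approved/investigational drugs; 500 cells/well; 48 h 37 °C humidified 5% CO2; CTG luminescence readout; DMSO = 100%, media = 0% viability.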
# [2] = Quantitative High-Throughput drug screen in 47 multiple myeloma cell lines against the NCATS MIPE library collection: LP1_DSMZ cell viability assay (AID 1918982); further: nearly all actives have a fitted effect of over 35% in size
# Summary of the method: as §1
# [3] = Quantitative High-Throughput drug screen in 47 multiple myeloma cell lines against the NCATS MIPE library collection: OCIMY5_PLB cell viability assay (AID 1918988); further: nearly all actives have a fitted effect of over 65% in size; further: potency means the concentration at half of the fitted maximal effect
# Summary of the method: as §1
# [4] = Quantitative High-Throughput drug screen in 47 multiple myeloma cell lines against the NCATS MIPE library collection: OPM1_PLB cell viability assay (AID 1918989); further: nearly all actives have a fitted effect of over 40% in size; further: potency means the concentration at half of the fitted maximal effect
# Summary of the method: as §1
# [5] = Quantitative High-Throughput drug screen in 47 multiple myeloma cell lines against the NCATS MIPE library collection: XG6_PLB cell viability assay (AID 1919865); further: nearly all actives have a fitted effect of over 40% in size; further: potency means the concentration at half of the fitted maximal effect
# Summary of the method: as §1
# [6] = Quantitative High-Throughput drug screen in 47 multiple myeloma cell lines against the NCATS MIPE library collection: XG1_PLB cell viability assay (AID 1919866); further: nearly all actives have a fitted effect of over 35% in size; further: potency means the concentration at half of the fitted maximal effect
# Summary of the method: as §1
# [7] = Quantitative High-Throughput drug screen in 47 multiple myeloma cell lines against the NCATS MIPE library collection: PE2_PLB cell viability assay (AID 1919869); further: nearly all actives have a fitted effect of over 35% in size; further: potency means the concentration at half of the fitted maximal effect
# Summary of the method: as §1
# [8] = Quantitative High-Throughput drug screen in 47 multiple myeloma cell lines against the NCATS MIPE library collection: PCM6_Riken cell viability assay (AID 1919870); further: nearly all actives have a fitted effect of over 30% in size; further: potency means the concentration at half of the fitted maximal effect
# Summary of the method: as §1
# [9] = Quantitative High-Throughput drug screen in 47 multiple myeloma cell lines against the NCATS MIPE library collection: RPMI8226_ATCC cell viability assay (AID 1919871); further: nearly all actives have a fitted effect of over 30% in size; further: potency means the concentration at half of the fitted maximal effect
# Summary of the method: as §1
# [10] = Quantitative High-Throughput drug screen in 47 multiple myeloma cell lines against the NCATS MIPE library collection: OPM2_DSMZ cell viability assay (AID 1919872); further: nearly all actives have a fitted effect of over 30% in size; further: potency means the concentration at half of the fitted maximal effect
# Summary of the method: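 qHTS of the MIPE 4.0 collection: 500 myeloma cells/well, 48 h drug exposure at 37C in 5% CO2, then CellTiter-Glo for 5 min at room temperature before luminescence reading.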
# [11] = Quantitative High-Throughput drug screen in 47 multiple myeloma cell lines against the NCATS MIPE library collection: KMS11_JCRBsus cell viability assay (AID 1919873); further: nearly all actives have a fitted effect of over 50% in size; further: potency means the concentration at half of the fitted maximal effect
# Summary of the method: as §1
# [12] = Quantitative High-Throughput drug screen in 47 multiple myeloma cell lines against the NCATS MIPE library collection: KMS28BM_JCRB cell viability assay (AID 1919874); further: nearly all actives have a fitted effect of over 35% in size; further: potency means the concentration at half of the fitted maximal effect
# Summary of the method: as §1
# [13] = Quantitative High-Throughput drug screen in 47 multiple myeloma cell lines against the NCATS MIPE library collection: KMS28PE_JCRB cell viability assay (AID 1918983); further: nearly all actives have a fitted effect of over 35% in size; further: potency means the concentration at half of the fitted maximal effect
# Summary of the method: as §1
# [14] = Quantitative High-Throughput drug screen in 47 multiple myeloma cell lines against the NCATS MIPE library collection: L363_DSMZ cell viability assay (AID 1918984); further: nearly all actives have a fitted effect of over 40% in size; further: potency means the concentration at half of the fitted maximal effect
# Summary of the method: as §1
# [15] = Quantitative High-Throughput drug screen in 47 multiple myeloma cell lines against the NCATS MIPE library collection: KMS34_JCRB cell viability assay (AID 1918985); further: nearly all actives have a fitted effect of over 40% in size; further: potency means the concentration at half of the fitted maximal effect
# Summary of the method: as §1
# [16] = Quantitative High-Throughput drug screen in 47 multiple myeloma cell lines against the NCATS MIPE library collection: OCIMY7_PLB cell viability assay (AID 1918987); details: OCI-MY7 myeloma viability, CellTiter-Glo ATP, 48 h; viability (% of DMSO): at 45.8 µM (top of the series); further: potency means the concentration at half of the fitted maximal effect; nearly all actives have a fitted effect of over 65% in size
# Summary of the method: as §1
# [17] = Quantitative High-Throughput drug screen in 47 multiple myeloma cell lines against the NCATS MIPE library collection: SKMM1_PLB cell viability assay (AID 1919863); details: SKMM1 myeloma viability, CellTiter-Glo ATP, 48 h; viability: active compounds read low; further: nearly all actives have a fitted effect of over 35% in size; further: potency means the concentration at half of the fitted maximal effect
# Summary of the method: as §1
# [18] = Quantitative High-Throughput drug screen in 47 multiple myeloma cell lines against the NCATS MIPE library collection: U266_ATCC cell viability assay (AID 1919864); further: nearly all actives have a fitted effect of over 35% in size; further: potency means the concentration at half of the fitted maximal effect;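 on viability (% of DMSO control): 0% = media-only wells without cells and 100% = DMSO-only wells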
# Summary of the method: as §1
# [19] = Quantitative High-Throughput drug screen in 47 multiple myeloma cell lines against the NCATS MIPE library collection: VP6_DJ cell viability assay (AID 1919867); further: nearly all actives have a fitted effect of over 40% in size; further: potency means the concentration at half of the fitted maximal effect;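 on viability (% of DMSO): 100% = DMSO-only wells and 0% = wells with media alone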
# Summary of the method: as §1
# [20] = Quantitative High-Throughput drug screen in 47 multiple myeloma cell lines against the NCATS MIPE library collection: UTMC2_PLB cell viability assay (AID 1919868); details: CellTiter-Glo ATP luminescence, 48 h; viability (% of DMSO control): at 45.8 µM (top of the series); further: nearly all actives have a fitted effect of over 55% in size; further: potency means the concentration at half of the fitted maximal effect;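 on viability (% of DMSO control): 100% = DMSO-only wells and 0% = media-only wells without cells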
# Summary of the method: as §1
structure (smiles),measurement,setting,value
CON=C(C(=O)N[C@@H]1C(=O)N2C(C(=O)OCOC(=O)C(C)(C)C)=C(C=Cc3scnc3C)CS[C@H]12)c1csc(N)n1,Potency,[1],18.7 µM (active)
same,Potency,[2],inactive
same,Potency,[3],inactive
same,Potency,[4],inactive
same,Potency,[5],26.4 µM (active)
same,Potency,[6],18.7 µM (active)
same,Potency,[7],18.7 µM (active)
same,Potency,[8],20.9 µM (active)
same,Potency,[9],inactive
same,Potency,[10],inactive
same,Potency,[11],inactive
same,Potency,[12],inactive
O=C(CCCCCCC(=O)Nc1ccccc1)NO,Potency,[1],2.09 µM (active)
same,Potency,[13],3.72 µM (active)
same,Potency,[14],1.87 µM (active)
same,Potency,[15],1.87 µM (active)
same,Potency,[16],2.35 µM (active)
same,Potency,[3],2.64 µM (active)
same,Potency,[4],1.32 µM (active)
same,Potency,[17],3.72 µM (active)
same,Potency,[18],5.9 µM (active)
same,Potency,[6],2.96 µM (active)
same,Potency,[19],0.833 µM (active)
same,Potency,[20],0.662 µM (active)
same,Potency,[7],3.32 µM (active)
same,Potency,[8],3.32 µM (active)
same,Potency,[9],4.69 µM (active)
same,Potency,[10],4.69 µM (active)
same,Potency,[11],2.64 µM (active)
same,Potency,[12],2.09 µM (active)
CCOc1ccc(Nc2nc(-c3c(C)nc4ccccn34)cs2)cc1,Potency,[1],0.0059 µM (active)
same,Potency,[13],0.0059 µM (active)
same,Potency,[15],0.0033 µM (active)
same,Potency,[3],0.0026 µM (active)
same,Potency,[4],0.0066 µM (active)
same,Potency,[17],0.264 µM (active)
same,Potency,[5],inactive
same,Potency,[6],inactive
same,Potency,[10],0.0037 µM (active)
same,Potency,[11],inactive
same,Potency,[12],inactive
Clc1ccc(-c2nc3sccn3c2C=NOCc2ccc(Cl)c(Cl)c2)cc1,Potency,[1],inactive
same,Potency,[2],inactive
same,Potency,[15],inactive
same,Potency,[4],inactive
same,viability,[17],102%
same,Potency,[20],inactive
same,Potency,[7],inactive
same,Potency,[9],inactive
same,Potency,[10],inactive
same,Potency,[11],inactive
same,Potency,[12],inactive
O=C(NCc1ccncc1)C12C[C@H]3C[C@@H](C1)CC(c1ccc(Cl)cc1)(C3)C2,Potency,[1],18.7 µM (active)
same,Potency,[13],23.5 µM (active)
same,Potency,[14],5.26 µM (active)
same,Potency,[16],18.7 µM (active)
same,Potency,[3],18.7 µM (active)
same,Potency,[4],18.7 µM (active)
same,Potency,[17],23.5 µM (active)
same,Potency,[18],16.6 µM (active)
same,Potency,[5],4.69 µM (active)
same,Potency,[9],29.6 µM (active)
same,Potency,[11],14.8 µM (active)
same,Potency,[12],18.7 µM (active)
O=C(O)C(O)Cc1ccc(O)c(O)c1 (centres undefined),Potency,[1],20.9 µM (active)
same,Potency,[13],23.5 µM (active)
same,Potency,[14],inactive
same,Potency,[15],18.7 µM (active)
same,Potency,[3],23.5 µM (active)
same,Potency,[17],11.8 µM (active)
same,Potency,[18],26.4 µM (active)
same,Potency,[5],inactive
same,Potency,[7],16.6 µM (active)
same,Potency,[9],26.4 µM (active)
same,Potency,[10],11.8 µM (active)
O=C1C[C@@H](c2ccc(O)cc2)Oc2cc(O)cc(O)c21,Potency,[1],inactive
same,Potency,[2],inactive
same,Potency,[4],inactive
same,Potency,[5],inactive
same,Potency,[6],inactive
same,Potency,[7],inactive
same,Potency,[9],inactive
same,Potency,[10],inactive
same,Potency,[11],inactive
same,Potency,[12],inactive
COc1ccc2c(Oc3ccc(NC(=O)c4c(C)n(CC(C)(C)O)n(-c5ccccc5)c4=O)nc3)ccnc2c1,Potency,[1],inactive
same,Potency,[2],inactive
same,Potency,[15],inactive
same,Potency,[3],26.4 µM (active)
same,Potency,[4],inactive
same,Potency,[18],inactive
same,Potency,[10],inactive
same,Potency,[12],inactive
CC(C)(C)OC(=O)N[C@H]1CCCCCC=C[C@@H]2C[C@@]2(C(=O)NS(=O)(=O)C2CC2)NC(=O)[C@@H]2C[C@@H](OC(=O)N3Cc4cccc(F)c4C3)CN2C1=O,Potency,[1],inactive
same,Potency,[13],inactive
same,Potency,[14],inactive
same,Potency,[15],inactive
same,Potency,[4],inactive
same,viability,[17],123%
same,Potency,[18],inactive
same,Potency,[5],inactive
same,Potency,[19],inactive
same,Potency,[7],inactive
same,Potency,[9],inactive
same,Potency,[10],inactive
same,Potency,[11],inactive
same,Potency,[12],inactive
CC(C)(C)c1cc(C(=O)O)c(NC(=O)Nc2ccc3[nH]ncc3c2)s1,Potency,[1],inactive
same,Potency,[2],inactive
same,Potency,[15],inactive
same,Potency,[5],inactive
same,Potency,[6],inactive
same,Potency,[19],inactive
same,Potency,[20],inactive
same,Potency,[7],16.6 µM (active)
same,Potency,[8],inactive
same,Potency,[9],inactive
same,Potency,[10],inactive
same,Potency,[11],inactive
C=C1C(=O)OC2C=C(C)CCC=C(C)CCC12 (centres undefined),Potency,[1],23.5 µM (active)
same,Potency,[13],23.5 µM (active)
same,Potency,[14],29.6 µM (active)
same,Potency,[15],14.8 µM (active)
same,Potency,[16],4.69 µM (active)
same,Potency,[4],18.7 µM (active)
same,Potency,[17],29.6 µM (active)
same,Potency,[18],20.9 µM (active)
same,Potency,[6],16.6 µM (active)
same,Potency,[19],8.33 µM (active)
same,Potency,[20],inactive
same,Potency,[7],16.6 µM (active)
same,Potency,[8],18.7 µM (active)
same,Potency,[10],20.9 µM (active)
same,Potency,[11],20.9 µM (active)
same,Potency,[12],18.7 µM (active)
COc1cc(NC(=O)c2ccc(-c3ccc(Cl)cc3)o2)cc(OC)c1,Potency,[1],inactive
same,Potency,[2],inactive
same,Potency,[16],3.32 µM (active)
same,viability,[17],155%
same,Potency,[18],1.66 µM (active)
same,Potency,[5],1.66 µM (active)
same,Potency,[6],3.32 µM (active)
same,Potency,[19],8.33 µM (active)
same,Potency,[20],10.5 µM (active)
same,Potency,[7],5.9 µM (active)
same,Potency,[8],5.9 µM (active)
same,Potency,[9],inactive
same,Potency,[11],inactive
same,Potency,[12],inactive
